Data as given in PubChem BioAssay.
Inconclusive results are not listed. For some of these results: Entries with a potency or affinity are not part of this list. The list shows a part of the results. The source made the active and inactive calls.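 The calls were made as follows, unless noted: active = fitted half-maximal concentration within the tested dose range, moderate curve steepness, a statistically real signal drop, and little compound fluorescence or tag-binding interference; inactive = the rest.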

Key:
[1] = biological target: Cell division control protein 42 homolog (Homo sapiens) (UniProt P60953); assay: activated mutant Cdc42 GTP-binding inhibitors, dose response, biochemical, multiplex bead flow cytometry, Bodipy-FL-GTP (AID 1333)
Cell division control protein 42 homolog (Homo sapiens), sequence (P60953 whole entry, looked up): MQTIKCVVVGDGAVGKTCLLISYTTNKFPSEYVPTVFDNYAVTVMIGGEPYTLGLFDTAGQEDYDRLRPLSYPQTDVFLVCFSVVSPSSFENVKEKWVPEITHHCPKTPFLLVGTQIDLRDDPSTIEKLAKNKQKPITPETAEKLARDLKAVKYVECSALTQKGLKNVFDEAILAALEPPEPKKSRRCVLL

[2] = biological target: Cell division control protein 42 homolog (Homo sapiens) (UniProt P60953); assay: wildtype Cdc42 GTP-binding inhibitors, dose response, biochemical, multiplex bead flow cytometry, Bodipy-FL-GTP (AID 1334;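 active = fitted half-maximal concentration within the tested range, moderate curve steepness, significant signal drop, and little compound fluorescence or bead-linkage interference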); settings: bead-based flow cytometry, Bodipy-FL-GTP binding to GST-Cdc42; at 100 µM (top of the series) unless noted
[3] = biological target: GTPase HRas (Homo sapiens) (UniProt P01112); assay: inhibitors of GTP binding to wildtype Ras, dose response, biochemical, multiplex bead flow cytometry (AID 1335;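 active = fitted half-maximal concentration within 10 nM to 100 µM, steepness 0.5 to 2, significant signal drop, low assay interference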); settings: bead-based flow cytometry, Bodipy-GTP binding to GST-Ras; at 100 µM (top of the series) unless noted
GTPase HRas (Homo sapiens), sequence (P01112 whole entry, looked up): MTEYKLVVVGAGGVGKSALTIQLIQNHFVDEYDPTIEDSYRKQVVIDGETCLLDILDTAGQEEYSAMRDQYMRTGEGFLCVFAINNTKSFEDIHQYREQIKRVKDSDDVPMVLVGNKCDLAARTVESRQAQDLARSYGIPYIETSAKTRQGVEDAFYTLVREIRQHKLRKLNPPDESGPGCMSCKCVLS

[4] = system: Ras-related protein Rab-7a (dog), GTP binding; assay: Rab7 GTP binding inhibitors, potency, dose response, biochemical, wildtype, multiplex bead flow cytometry (AID 1336; call rule not given here)
[5] = biological target: Ras-related C3 botulinum toxin substrate 1 (Homo sapiens) (UniProt P63000); assay: wildtype Rac1 GTP binding inhibitors, dose response, biochemical, multiplex bead flow cytometry (AID 1340;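 active = dose curve with midpoint inside tested range, moderate steepness, plateau gap beyond fit error, low compound glow and bead-link interference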); settings: GST-Rac1 beads, Bodipy-FL-GTP binding; at 100 µM (top of the series) unless noted
[6] = biological target: GTPase HRas (Homo sapiens) (UniProt P01112); assay: activated Ras mutant GTP binding inhibitors, dose response, biochemical, multiplex bead flow cytometry (AID 1341;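 active = dose-response curve with midpoint inside the tested range, moderate steepness, significant amplitude and little compound fluorescence or bead-attachment interference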;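 also: GST-tagged constitutively activated Ras mutant immobilized on beads and multiplexed with other GTPases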)
[7] = RPL19A-GFP modulators, yeast TOR pathway, confirmation, cell-based, S. cerevisiae, flow cytometry, cherry picks, mother/daughter gates (AID 2270;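 active = GFP response below 50% of the DMSO control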); settings: S. cerevisiae RPL19A-GFP strain, 3 h, at 10 µM, stronger effect = lower value, 100 = same GFP as DMSO wells
[8] = LAP4-GFP expression modulators in yeast, confirmation, cell-based, cherry picks, flow cytometry, mother/daughter gates (AID 2271;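 active = GFP response above 150% of the DMSO control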;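 also: ratio of sample to DMSO plate mean so 100% equals DMSO level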); settings: S. cerevisiae LAP4-GFP strain, 3 h, at 10 µM, stronger effect = higher value, 100 means same as DMSO control
[9] = modulators of MEP2-GFP levels in yeast, confirmation, S. cerevisiae, flow cytometry GFP, cherry picks (AID 2272;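 active = GFP response above 150% of the DMSO control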;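 also: ratio of well signal to plate DMSO mean so 100% equals DMSO level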); settings: S. cerevisiae MEP2-GFP strain, 3 h, at 10 µM, stronger effect = higher value
[10] = AGP1-GFP expression modulators, hit retest, confirmation, cell-based, flow cytometry, S. cerevisiae, cherry picks (AID 2273;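 active = GFP response above 150% of the DMSO level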;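 also: median GFP channel fluorescence over the whole cell population gate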); settings: S. cerevisiae AGP1-GFP strain, 3 h, at 10 µM
[11] = modulators of CIT2-GFP expression in yeast, confirmation, S. cerevisiae, GFP fusion, cherry picks, mother/daughter gates (AID 2274;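 active = GFP response above 150% of the DMSO level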); settings: S. cerevisiae CIT2-GFP strain, flow cytometry, 3 h, at 10 µM, stronger effect = higher value
[12] = LAP4-GFP expression modulators in yeast, confirmation, cell-based, second cherry pick, flow cytometry (AID 2621;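 active = GFP signal as percent of the solvent control above about 150%, meaning raised reporter expression, limit read from the data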;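 also: ratio of well median GFP fluorescence to plate DMSO mean so 100% = DMSO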); settings: S. cerevisiae LAP4-GFP strain, 3 h, at 10 µM, stronger effect = higher value
[13] = modulators of MEP2-GFP levels in yeast, confirmation, S. cerevisiae, flow cytometry GFP, second cherry picks (AID 2622;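 active = GFP signal above 150% of the solvent control wells, that is a rise of more than half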;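 also: median channel GFP fluorescence of all gated yeast cells per well; ratio of median GFP to plate DMSO average so 100% = DMSO level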); settings: S. cerevisiae MEP2-GFP strain, 3 h, at 10 µM, stronger effect = higher value
[14] = RPL19A-GFP modulators in TOR pathway yeast, confirmation, cell-based, S. cerevisiae, flow cytometry, second cherry pick (AID 2623;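 active = under 65% GFP response relative to DMSO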;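 also: median GFP channel fluorescence per well over the all cells gate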); settings: S. cerevisiae RPL19A-GFP strain, 3 h, at 10 µM, stronger effect = lower value, 100% means same as DMSO wells
[15] = modulators of CIT2-GFP expression in yeast, confirmation, flow cytometry, second cherry pick, single plex (AID 2624;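 active = GFP response vs DMSO above about 150%, limit read from the data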;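 also: median green fluorescence per well over all gated yeast cells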); settings: S. cerevisiae CIT2-GFP strain, 3 h, at 10 µM, stronger effect = higher value, DMSO control wells read 100%
[16] = AGP1-GFP expression modulators, hit retest, confirmation, cell-based, flow cytometry, S. cerevisiae, cherry pick set 2 (AID 2643;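 active = over 150 percent of DMSO response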;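 also: median GFP channel fluorescence over all cells without mother daughter split; sample median GFP divided by mean DMSO control so 100% equals DMSO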); settings: S. cerevisiae AGP1-GFP strain, 3 h, at 10 µM, stronger effect = higher value
[17] = compound autofluorescence in yeast s288c, dose response, artefact control for yeast TOR pathway GFP screen, s288c strain (AID 2757;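 active = fluorescence span over the dose series, or activity score, above about 33, limit read from the data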;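 also: thousands of bead-calibrated equivalent soluble fluorophore molecules from median cell fluorescence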); settings: S. cerevisiae s288c, 520 nm autofluorescence, flow cytometry, 3 h; at 33 µM; stronger effect = higher value; zero means same as solvent-only cells
[18] = yeast TOR pathway RPL19A-GFP modulators, primary screen, cell-based, S. cerevisiae, multiplex flow cytometry (AID 1862; in the data active = percent of DMSO control GFP below about 86%;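 also: lower values mimic rapamycin by blocking the RPL19A rise seen in DMSO cells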); settings: S. cerevisiae RPL19A-GFP strain, flow cytometry fluorescence, 3 h; at 10 µM; stronger effect = lower value
[19] = modulators of MEP2-GFP levels in yeast, primary screen, S. cerevisiae, multiplex flow cytometry (AID 1867;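 active = GFP response, as percent of the DMSO control, above the screen-wide mean plus 3 SD, about 139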;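 also: median GFP channel fluorescence of barcode-gated MEP2-GFP cells measured by flow cytometry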); settings: S. cerevisiae MEP2-GFP strain, 3 h, at 10 µM, stronger effect = higher value, 100% means same as DMSO wells
[20] = modulators of CIT2-GFP expression in yeast, primary screen, S. cerevisiae, GFP fusion, multiplex flow cytometry (AID 1870;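 active = percent response above a set limit, the screen-wide mean plus 3 SD, cut at about 130% in these data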;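 also: barcoded CIT2-GFP strain pooled with four other GFP strains with rapamycin as positive control; median GFP fluorescence per well over plate mean of DMSO wells so 100% = DMSO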); settings: 3 h, at 10 µM, stronger effect = higher value
[21] = modulators of LAP4-GFP expression in yeast, primary screen, S. cerevisiae, multiplex flow cytometry (AID 1873;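 active = GFP signal, as percent of the solvent control, above the screen mean plus 3 SD, about 149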); settings: 3 h, at 10 µM, stronger effect = higher value
[22] = modulators of AGP1-GFP expression in yeast TOR pathway, primary screen, cell-based, multiplex flow cytometry, S. cerevisiae (AID 1887;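 active = GFP signal above the screen-wide mean plus 3 SD, that is over about 124.5% of the solvent control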;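 also: AGP1-GFP fusion strain of S. cerevisiae within a five-strain barcoded multiplex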); settings: 3 h, at 10 µM, stronger effect = higher value
[23] = inhibitors of CD8+ T cell-vesicle binding, pilot screen, LFA-1/ICAM-1 modulator project, MLPCN validation set, flow cytometry (AID 2523;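 active = response below a set limit, under 55% cells CD8-positive and vesicle-bound, and CD8 cells' 90th-percentile brightness under 279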;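 as to vesicle binding response: mean PE anti-B7-1 fluorescence of CD8+ cells relative to row control; 100% = QL9-loaded vesicles with DMSO vehicle in the same plate row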); settings: 2C mouse CD8+ T cells, at 7 µM, stronger effect = lower value; double positive events: measured here: CD8+/vesicle+ event percentage
[24] = biological target: Integrin beta-1 (Homo sapiens) + Integrin alpha-4 (Homo sapiens) (UniProt P13612+P05556); assay: inhibition of HUTS-21 binding to VLA-4, pilot screen, VLA-4 allosteric modulator project, U937 cells, HUTS-21 mAb, flow cytometry, validation set (AID 2674;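 active = inhibition above 50%, about 3 SD of the validation set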;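 also: antibody binding induced by the VLA-4 ligand LDV present at three times its Kd; 0% = LDV ligand with antibody and no compound and 100% = antibody without LDV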); settings: HUTS-21 LIBS mAb binding, at 6.7 µM, stronger effect = higher value, binding induced by LDV ligand
[25] = superoxide lowering in aged yeast cells, pilot screen, validation compound set (AID 2706;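 active = superoxide response below 65% of plate, a cut near 3 SD across the whole screen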;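 also: yeast exposed to compound for one week at 30 degrees C before staining; 100% = mean of all compound wells on the same plate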); settings: S. cerevisiae aging, superoxide DHE fluorescence; at 10 µM; stronger effect = lower value
[26] = biological target: Beta-adrenergic receptor kinase 1 (Homo sapiens) (UniProt P25098); assay: GRK2 binders displacing RNA aptamer, biochemical, validation, human GRK2, bead flow cytometry (AID 488806;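 active = aptamer binding inhibition above 30%, about 3 SD of noise from non-fluorescent compounds; inactive = inhibition at or below 30%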); settings: bead-bound GRK2, FAM-aptamer displacement, at 10 µM, stronger effect = higher value
Beta-adrenergic receptor kinase 1 (Homo sapiens), sequence (P25098 whole entry, looked up): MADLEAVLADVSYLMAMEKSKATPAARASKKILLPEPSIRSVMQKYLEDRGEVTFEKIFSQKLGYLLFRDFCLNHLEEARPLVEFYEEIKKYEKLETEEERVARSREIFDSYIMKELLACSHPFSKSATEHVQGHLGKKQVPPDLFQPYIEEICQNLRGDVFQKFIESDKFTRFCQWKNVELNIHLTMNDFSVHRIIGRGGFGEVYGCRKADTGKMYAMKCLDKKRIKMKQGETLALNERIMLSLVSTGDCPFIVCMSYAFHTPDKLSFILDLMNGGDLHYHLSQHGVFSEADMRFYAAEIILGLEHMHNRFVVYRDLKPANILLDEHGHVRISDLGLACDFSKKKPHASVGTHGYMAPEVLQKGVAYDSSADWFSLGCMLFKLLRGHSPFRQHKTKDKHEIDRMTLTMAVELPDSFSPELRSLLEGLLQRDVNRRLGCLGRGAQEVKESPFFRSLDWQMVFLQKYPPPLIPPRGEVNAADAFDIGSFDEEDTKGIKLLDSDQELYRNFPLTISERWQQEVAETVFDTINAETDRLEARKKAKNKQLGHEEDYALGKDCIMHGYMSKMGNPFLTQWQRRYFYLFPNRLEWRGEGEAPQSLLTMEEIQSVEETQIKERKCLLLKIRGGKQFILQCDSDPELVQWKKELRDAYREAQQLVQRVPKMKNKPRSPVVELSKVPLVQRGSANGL

[27] = biological target: Beta-2 adrenergic receptor (Homo sapiens) (UniProt P07550); assay: beta2AR agonists driving receptor internalization, pilot screen, cell-based, FAP fluorogen, flow cytometry, validation set (AID 504459;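 active = percent response above 42, roughly 3 SD of non-fluorescent test compounds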;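 also: agonist-driven loss of surface beta2AR via internalization measured by FAP dye flow cytometry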); settings: Am2.2-beta2AR cells, FAP surface receptor flow cytometry; at 10 µM; stronger effect = higher value
Beta-2 adrenergic receptor (Homo sapiens), sequence (P07550 whole entry, looked up): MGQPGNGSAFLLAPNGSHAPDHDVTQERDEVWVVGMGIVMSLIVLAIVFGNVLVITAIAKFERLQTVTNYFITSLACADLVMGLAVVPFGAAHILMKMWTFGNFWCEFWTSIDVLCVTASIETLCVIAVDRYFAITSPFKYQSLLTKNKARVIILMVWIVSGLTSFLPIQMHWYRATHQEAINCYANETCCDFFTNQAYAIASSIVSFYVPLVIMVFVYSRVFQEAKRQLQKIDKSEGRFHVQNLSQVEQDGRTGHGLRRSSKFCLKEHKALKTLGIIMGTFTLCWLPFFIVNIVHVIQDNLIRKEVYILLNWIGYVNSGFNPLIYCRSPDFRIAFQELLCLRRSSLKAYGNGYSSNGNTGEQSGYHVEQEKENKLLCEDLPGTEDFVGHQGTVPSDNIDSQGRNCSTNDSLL

[28] = biological target: AP-2 complex subunit beta (Homo sapiens) (UniProt P63010); assay: inhibitors of arrestin peptide binding to AP2, pilot screen, biochemical, validation set, GST-AP2 beads, flow cytometry (AID 504541;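 active = inhibition above 54%, about 3 SD of non-fluorescent compounds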;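 also: AP2 carries R879A mutation and is captured from E. coli lysate; bead-bound FITC arrestin peptide fluorescence measuring arrestin peptide binding to AP2; 0% = DMSO wells and 100% = excess unlabeled arrestin peptide control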); settings: FITC arrestin peptide, at 10 µM, stronger effect = higher value, AP2 beta2 appendage fragment, R879A mutant
AP-2 complex subunit beta (Homo sapiens), sequence (P63010 whole entry, looked up, the tested form may be a part, one chain of several): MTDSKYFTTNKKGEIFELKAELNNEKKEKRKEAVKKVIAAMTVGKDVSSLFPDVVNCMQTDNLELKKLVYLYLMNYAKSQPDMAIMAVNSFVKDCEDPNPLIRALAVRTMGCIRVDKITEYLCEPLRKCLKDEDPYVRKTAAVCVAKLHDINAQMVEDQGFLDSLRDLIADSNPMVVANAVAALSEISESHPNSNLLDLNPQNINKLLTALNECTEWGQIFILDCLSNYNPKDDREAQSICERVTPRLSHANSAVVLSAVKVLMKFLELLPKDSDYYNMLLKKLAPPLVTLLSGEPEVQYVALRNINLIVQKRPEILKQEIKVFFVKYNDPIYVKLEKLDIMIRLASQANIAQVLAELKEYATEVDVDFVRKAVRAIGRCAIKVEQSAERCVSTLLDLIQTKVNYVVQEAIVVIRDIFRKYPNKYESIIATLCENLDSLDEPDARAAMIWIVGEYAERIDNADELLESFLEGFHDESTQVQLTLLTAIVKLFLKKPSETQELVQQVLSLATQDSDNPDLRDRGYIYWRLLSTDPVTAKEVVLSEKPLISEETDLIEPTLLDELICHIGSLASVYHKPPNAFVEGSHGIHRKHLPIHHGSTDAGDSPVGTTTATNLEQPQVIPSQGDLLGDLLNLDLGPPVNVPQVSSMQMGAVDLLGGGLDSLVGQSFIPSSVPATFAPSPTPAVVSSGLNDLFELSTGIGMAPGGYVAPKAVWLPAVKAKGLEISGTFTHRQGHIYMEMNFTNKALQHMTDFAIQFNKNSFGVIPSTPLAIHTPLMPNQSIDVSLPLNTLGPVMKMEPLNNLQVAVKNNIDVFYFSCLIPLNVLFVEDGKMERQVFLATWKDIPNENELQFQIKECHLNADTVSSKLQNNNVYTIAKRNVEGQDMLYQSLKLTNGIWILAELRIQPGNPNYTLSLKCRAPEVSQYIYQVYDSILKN

[29] = yeast V-ATPase proton transport modulators, S. cerevisiae, pHLuorin, HTS validation (AID 504600; in the data active = response above about 15%;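 also: plate controls were DMSO for no effect and reference compound for full effect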); settings: S. cerevisiae pHLuorin cytosolic pH, at 10 µM, stronger effect = higher value
[30] = system: anti-desmoglein-3 scFv antibody binding to human DSG3; assay: inhibitors of anti-DSG3 scFv binding to DSG3, pilot screen, biochemical, validation compound set, bead-based, flow cytometry (AID 588368;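 active = binding below the plate cutoff, the plate median minus 3 SD, with a reading above zero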;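 also: signal is the median channel fluorescence of bead-bound GFP antibody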); settings: Protein G beads, DSG3-Fc, scFv-GFP binding, at 10 µM, stronger effect = lower value
[31] = inhibitors of fungal efflux pumps CDR1, CDR2, MDR1, pilot screen, validation compound set, multiplex, phenotypic (AID 588506;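 active = efflux inhibition above 0.42, the validation set average plus 4 SD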;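 also: Nile Red retained in cells so higher fluorescence means more efflux inhibition; 0 = negative control wells and 1 = enniatin B 25 µM full block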); settings: S. cerevisiae pump-expressing triplex, Nile Red efflux flow cytometry; at 10 µM; stronger effect = higher value; the pumps come from Candida albicans
[32] = biological target: ATP-binding cassette sub-family B member 6 (Homo sapiens) (UniProt Q9NP58); assay: ABCB6 transporter inhibitors, pilot screen, K562-ABCB6 cells, flow cytometry, validation set (AID 588550;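 active = inhibition above the screen-wide mean plus 3 SD, about 51%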;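 also: 0% = DMSO wells and 100% = benzethonium chloride 70 µM positive control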); settings: K562-ABCB6 porphyrin accumulation, 1 h, at 10 µM, stronger effect = higher value
ATP-binding cassette sub-family B member 6 (Homo sapiens), sequence (Q9NP58 whole entry, looked up): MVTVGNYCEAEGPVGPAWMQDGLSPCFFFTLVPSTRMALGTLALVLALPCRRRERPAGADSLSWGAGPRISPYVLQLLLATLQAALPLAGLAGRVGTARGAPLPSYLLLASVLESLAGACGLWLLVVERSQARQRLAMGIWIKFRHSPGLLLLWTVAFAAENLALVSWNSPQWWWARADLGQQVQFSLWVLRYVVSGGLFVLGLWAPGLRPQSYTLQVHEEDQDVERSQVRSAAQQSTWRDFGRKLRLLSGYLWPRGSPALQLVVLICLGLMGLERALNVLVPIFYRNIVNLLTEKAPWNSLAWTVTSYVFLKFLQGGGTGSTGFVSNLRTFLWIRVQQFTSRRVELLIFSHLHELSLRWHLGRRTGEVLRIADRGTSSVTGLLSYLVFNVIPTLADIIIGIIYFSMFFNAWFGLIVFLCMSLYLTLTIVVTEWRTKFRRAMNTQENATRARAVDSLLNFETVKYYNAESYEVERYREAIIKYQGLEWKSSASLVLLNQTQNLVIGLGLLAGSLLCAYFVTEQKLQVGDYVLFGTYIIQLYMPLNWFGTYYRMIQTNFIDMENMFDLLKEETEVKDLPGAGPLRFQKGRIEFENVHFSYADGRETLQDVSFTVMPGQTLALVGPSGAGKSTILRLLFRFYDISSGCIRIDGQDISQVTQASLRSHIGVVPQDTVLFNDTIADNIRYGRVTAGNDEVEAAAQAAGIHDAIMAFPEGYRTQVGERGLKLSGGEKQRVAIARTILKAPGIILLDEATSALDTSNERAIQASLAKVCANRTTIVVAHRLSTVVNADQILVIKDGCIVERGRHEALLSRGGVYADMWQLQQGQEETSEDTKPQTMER

[33] = promoters of myeloid differentiation in arrested cells, primary screen, cell-based, GFP/MAC1 double positive, flow cytometry, validation set (AID 588685;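 active = differentiation response of at least 50%, scaled between solvent and reference control, from cells with both markers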;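 also: compound exposure lasts four days before antibody staining and flow analysis; 0% = DMSO wells and 100% = 5 µM fulvestrant positive control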); settings: ER-HoxA9 marrow cells, stronger effect = higher value, normalized: vehicle 0, fulvestrant 100
[34] = measured here: daughter cell gate
[35] = measured here: mother cell gate
[36] = measured here: daughter cell gate response
[37] = measured here: mother cell gate response

Cc1cc(C)c(C(=O)Cn2cnc3cc([N+](=O)[O-])ccc3c2=O)cc1C
outcome [1]: inactive | fluorescence, percent of control (lower = inhibition) [2]: 34% | GTP binding, percent of control [3]: 74.6% | outcome [4]: inactive | GTP binding signal, raw median fluorescence (lower = inhibition) (MCF (arbitrary fluorescence units)) [5]: 161 | outcome [6]: inactive | GFP response vs DMSO [7]: 100% (inactive) | GFP response vs DMSO [7, 34]: 101% | GFP response vs DMSO [7, 35]: 99.8% | GFP response relative to DMSO [8]: 89.4% (inactive) | GFP response relative to DMSO [8, 36]: 88.2% | GFP response relative to DMSO [8, 37]: 91.3% | GFP response vs DMSO [9]: 99.3% (inactive) | GFP response, % of DMSO [10]: 102% (inactive) | GFP response, % of DMSO [11]: 97.2% (inactive) | GFP response, % of DMSO [11, 34]: 97.6% | GFP response, % of DMSO [11, 35]: 98.2%

COc1ccc(C(=O)/C=C/Nc2ccc(S(=O)(=O)Nc3nc(C)cc(C)n3)cc2)cc1OC
outcome [1]: inactive | fluorescence, percent of control (lower = inhibition) [2]: 39.1% | GTP binding, percent of control [3]: 80% | outcome [4]: inactive | outcome [6]: inactive

Cn1c(=O)n(Cc2ccc(F)cc2)c(=O)c2c1nc1n2CCN1Cc1ccco1
outcome [1]: inactive | fluorescence, percent of control (lower = inhibition) [2]: 31.2% | GTP binding, percent of control [3]: 68.1% | outcome [4]: inactive | GTP binding signal, raw median fluorescence (lower = inhibition) (MCF (arbitrary fluorescence units)) [5]: 164 | outcome [6]: inactive

COc1ccc(/C=C/C(=O)c2cc(Br)ccc(=O)c2O)cc1
outcome [1]: inactive | fluorescence, percent of control (lower = inhibition) [2]: 28.6% | GTP binding, percent of control [3]: 73% | outcome [4]: inactive | GTP binding signal, raw median fluorescence (lower = inhibition) (MCF (arbitrary fluorescence units)) [5]: 226 | outcome [6]: inactive | GFP response vs DMSO [12]: 169% (active) | GFP response vs DMSO [13]: 185% (active) | GFP response vs DMSO [14]: 77.3% (inactive) | GFP response vs DMSO [15]: 191% (active) | percent response vs DMSO [16]: 80% (inactive) | fluorescence change (kMESF span) [17]: 68.2 (active)

COC(=O)C1=NN(C(=O)c2cccc(Br)c2)C(O)(c2ccc(Cl)cc2)C1 (stereo not given)
outcome [1]: inactive | fluorescence, percent of control (lower = inhibition) [2]: 31.2% | GTP binding, percent of control [3]: 79.1% | outcome [4]: inactive | GTP binding signal, raw median fluorescence (lower = inhibition) (MCF (arbitrary fluorescence units)) [5]: 240 | outcome [6]: inactive | percent of DMSO control GFP [18]: 100% (inactive) | GFP response vs DMSO [19]: 95.1% (inactive) | percent response of DMSO control [20]: 97.8% (inactive) | GFP response vs DMSO [21]: 114% (inactive) | GFP response, % of DMSO [22]: 89.9% (inactive) | double positive events [23]: 63.4% | vesicle binding response [23]: 223% (inactive) | inhibition [24]: -83.5% (inactive) | superoxide response (% of plate) [25]: 93.4% (inactive) | aptamer binding inhibition [26]: 3% (inactive) | response [27]: -15.6% (inactive) | inhibition [28]: -11.3% (inactive) | response [29]: -0.27% (inactive) | binding (% of control) [30]: 109% (inactive) | efflux inhibition (fraction of control) [31]: -0.1 (inactive) | inhibition [32]: -2% (inactive) | differentiation response [33]: 11% (inactive)

O=C(O)/C=C/c1cn(Cc2ccccc2)nc1-c1ccc(Cl)cc1
outcome [1]: inactive | fluorescence, percent of control (lower = inhibition) [2]: 34.9% | GTP binding, percent of control [3]: 84.9% | outcome [4]: inactive | outcome [6]: inactive

O=C(C#Cc1cccc([N+](=O)[O-])c1)c1ccccc1
outcome [1]: inactive | fluorescence, percent of control (lower = inhibition) [2]: 31.6% | GTP binding, percent of control [3]: 81% | outcome [4]: inactive | GTP binding signal, raw median fluorescence (lower = inhibition) (MCF (arbitrary fluorescence units)) [5]: 245 | outcome [6]: inactive | GFP response vs DMSO [7]: 94.1% (inactive) | GFP response vs DMSO [7, 34]: 98% | GFP response vs DMSO [7, 35]: 88% | GFP response relative to DMSO [8]: 190% (active) | GFP response relative to DMSO [8, 36]: 167% | GFP response relative to DMSO [8, 37]: 178% | GFP response vs DMSO [9]: 133% (inactive) | GFP response, % of DMSO [10]: 113% (inactive) | GFP response, % of DMSO [11]: 101% (inactive) | GFP response, % of DMSO [11, 34]: 104% | GFP response, % of DMSO [11, 35]: 91%
